Screening data: PubChem BioAssay, National Center for Advancing Translational Sciences (NCATS)
Only some compounds are listed: those with a hit (about 21% of all), similar ones and a draw of the others.
CHX counter: affects cycloheximide protein synthesis inhibition readout, counter-screen; max response, %; actives 12% (n = 300,000); cell reporter, cycloheximide protein synthesis inhibition counterscreen; in the data active = max response mostly above about 13%, no sharp cut-off; inactive = mostly below about 14%; note: read at 38.3 µM for the half of the compounds with a filed dose; 0% is about no effect
Pf growth 48h: inhibits P. falciparum growth in the first generation, 48 h; P. falciparum luciferase growth in erythrocytes, 48 h; Potency, µM (top dose mostly 28.7 µM), inactives show top-dose activity change, negative = inhibition, usual class: inhibitors; actives 5.9% (n = 310,000); AID 504832; note: potency is the fitted concentration of half-maximal effect; % is set by controls: 0 for no effect and ±100 for the full control effect
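A one-generation exposure of luciferase-tagged malaria parasites in RPMI 1640/Albumax erythrocyte culture, 37 C and 5% CO2. Inhibition is inferred from decreased luminescence after adding detection reagent.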
Pf growth 96h: P. falciparum growth inhibition at 96 hours; P. falciparum luciferase reporter growth, 96 h; Potency, µM (doses to about 28.7 µM), without a hit: top-dose activity change, negative = inhibition, most hits filed as inhibitors; actives 6.9% (n = 320,000); AID 504834; note: potency is the fitted concentration of half-maximal effect; % is set by controls: 0 for no effect and ±100 for the full control effect
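Infected RBCs, 2% Hct / 0.05% parasitemia final; luciferase-reporter P. falciparum; cpd 96 h, 37 C, 5% CO2; luciferase detection reagent; luminescence.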
Giardia FBPA inh: Giardia lamblia aldolase inhibition. Potency, µM (highest dose often 59.6 µM), without a hit: top-dose activity, negative = inhibition, usual class: inhibitors. AID 2451. purified Giardia FBPA. actives 0.71% (n = 290,000); note: potency is the fitted concentration of half-maximal effect; % is set by controls: 0 for no effect and ±100 for the full control effect; nearly all actives have a fitted effect of over 55% in size
Target sequence (A8B2U2 whole entry, looked up): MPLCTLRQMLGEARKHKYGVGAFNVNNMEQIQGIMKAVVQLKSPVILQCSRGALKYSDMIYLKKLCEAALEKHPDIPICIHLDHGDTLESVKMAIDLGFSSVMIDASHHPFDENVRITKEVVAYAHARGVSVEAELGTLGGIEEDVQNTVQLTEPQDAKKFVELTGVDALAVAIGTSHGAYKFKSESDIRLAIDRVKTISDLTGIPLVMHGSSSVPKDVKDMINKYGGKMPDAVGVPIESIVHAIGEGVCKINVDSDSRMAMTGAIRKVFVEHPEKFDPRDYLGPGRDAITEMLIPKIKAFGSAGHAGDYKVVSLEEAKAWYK
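40 nM FBPA preincubated 10 min at RT with compound (up to 57.5 uM final), then substrate plus GAPDH/TPI/NAD/arsenate coupling and diaphorase/resazurin added. Fluorescence read after 20 min at RT, 525/598 nm.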
NS1 inh: blocks influenza NS1 protein function; Potency, µM (doses to about 46.1 µM), without a hit: top-dose activity, positive = more growth; actives 0.4% (n = 270,000); calls by dose curve; note: potency is the fitted concentration of half-maximal effect; actives are rising curves; nearly all actives have a fitted effect of over 50% in size
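In this qHTS, NS1 from influenza A is expressed in budding yeast, where it slows growth. Cells are switched from glucose to 2% galactose medium (pH 6.0, -URA), treated with compound, and growth recovery is read at OD600.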
Shiga inhibitor: Shiga toxin inhibition. Vero cells, Shiga toxin protein synthesis inhibition reporter. inhibition, % at 38.7 µM. actives 9.2% (n = 290,000); in the data active = inhibition mostly above about 28%, no sharp cut-off; inactive = mostly below about 43%; note: 0% is about no effect
Flu NS1 inh: validation of influenza NS1 protein function inhibitors; shares compounds with NS1 inh; influenza NS1 function cell assay, 15-point titration; activity change, negative = inhibition, % at 32.9 µM; 1,400 tested, under 10 active; AID 492980; calls by dose curve; note: 0% is about no effect
* hit, by the source's call; ? = inconclusive; nt = no result given; [ ] = dose if it differs, or a comment. Unless noted, calls come from the whole dose curve; as a rule, active = well fitted curve in the direction sought with a large enough effect; inconclusive = small, poorly fitted or top-dose-only effect, or another doubt; inactive = no such curve, though single readings can be large; an effect the other way counts as inactive or inconclusive.

SMILES	CHX counter	Pf growth 48h	Pf growth 96h	Giardia FBPA inh	NS1 inh	Shiga inhibitor	Flu NS1 inh
C[C@H](NC(=O)c1nc[nH]c1C(=O)N[C@@H](Cc1ccccc1)C(=O)OCc1ccccc1)C(=O)OC(C)(C)C	5	7.4µM*	?	?	10µM*	-4	-25
COc1cccc(NS(=O)(=O)c2ccc3c(c2)C2C=CCC2C(c2ccc(C(=O)O)cc2)N3)c1 (stereo unspecified)	3	-13%	12%	-22%	10µM*	10	9
COc1ccc(-c2cc(C(=O)Nc3nc4ccccc4s3)c3ccccc3n2)cc1OC	16*	4%	-32%	-3%	22µM*	43*	-2
CCc1ccc(N(CC(=O)NC(C)(C)C)C(=O)CCC(=O)Nc2ccccn2)cc1	0	-23%	-9%	-3%	0%	-5	nt
Cc1cccc(NC(=O)C(CCC(N)=O)NC(=O)OCc2ccccc2)c1 (stereo unspecified)	2	8%	32%	0%	8%	11	nt
NC(=O)NC(=O)COC(=O)c1ccc(Cl)c(S(=O)(=O)N(Cc2ccccc2)c2ccc(Cl)cc2)c1	-4	?	0%	-3%	11µM*	5	-20
Cc1cccc(C(=O)OCC(=O)NCc2cccs2)c1	5	16%	17%	-2%	-7%	-5	nt
O=C(c1ccco1)N1CCN(Cc2nnnn2CC2CCCO2)CC1 (stereo unspecified)	-4	14%	-18%	-28%	1%	-16	nt
Cc1onc(-c2ccccc2)c1C(=O)Nc1nnc(C(C)(C)C)s1	-2	40%	4%	4%	5%	-3	nt
Clc1ccc(CSCc2ccc(Cl)cc2Cl)c(Cl)c1	nt	nt	nt	nt	-7%	nt	nt
CCCCSc1nc2c(c(C(F)(F)F)c1C#N)CCC2	-2	nt	?	8%	-9%	-3	nt
O=C(CSc1nnc(-c2ccc3c(c2)OCCO3)o1)NC1CCCCC1	-2	41%	?	8%	-5%	19	nt
O=C(COc1ccc(Cl)cc1)N1CCN(c2ccc([N+](=O)[O-])c(N3CCCCC3)c2)CC1	-2	?	10µM*	-9%	11µM*	13	?
O=C(Nc1ccccc1C(=O)O)c1cccc(NS(=O)(=O)c2ccc(Br)cc2)c1	-2	31%	-20%	14%	7.9µM*	nt	33
C#CCOCCOCCOCCNc1nc(N2CCN(C(=O)Cn3cc(CCCN=C(N)N)nn3)CC2)nc(N2CCN(C(=O)[C@H](CCCCN)n3cc(CCC(=O)O)nn3)CC2)n1	nt	-25%	?	nt	nt	nt	nt
COc1cccc(C(=O)Nc2cc3c(cc2N2CCOCC2)n(C)c(=O)n3C)c1	-7	-7%	?	nt	?	11	nt
COc1ccc(-c2c(C)nn3c(N4CCOCC4)cc(C)nc23)cc1OC	-1	?	?	2%	-7%	-4	nt
Cc1ccc(/C=N/NC(=O)Cc2cccn2C)s1	49*	90%	-25%	-6%	2.8µM*	58*	11
O=C(Nc1cccc(S(=O)(=O)N2CCCCCC2)c1)C1CCN(C(=O)c2ccc(Cl)cc2)CC1	nt	?	-19%	nt	nt	nt	nt
O=C(OCC(=O)N(CCc1ccccc1)Cc1ccccc1)c1cc(S(=O)(=O)N2CCOCC2)ccc1F	nt	-19%	3%	nt	nt	nt	nt
Cc1ccccc1S(=O)(=O)Cc1ccc(C(=O)NCCCN2CCC(C)CC2)o1	-2	14%	-2%	-6%	-3%	-5	nt
Cc1ccc(C(=O)Nc2ccccc2C(=O)NCc2ccco2)cc1S(=O)(=O)N1CCCCC1	31*	6.6µM*	47%	-7%	10µM*	52*	-11
Cc1cccc(C)c1NC(=O)Cn1cc(C=O)c2ccccc21	-2	2%	?	1%	-1%	-12	nt
Cc1nc2ncccn2c1-c1csc(Nc2cccc(C(=O)O)c2)n1	5	32%	?	?	6%	-5	nt
Cc1ccccc1N=C1SC(CC(=O)Nc2ccc3ccccc3c2)C(=O)N1Cc1ccccn1 (stereo unspecified)	29*	1.2µM*	3.7µM*	20%	14µM*	48	-13
SMILES	CHX counter	Pf growth 48h	Pf growth 96h	Giardia FBPA inh	NS1 inh	Shiga inhibitor	Flu NS1 inh
COc1ccc(NC(=O)Nc2cccs2)cc1OC	13	nt	35%	-21%	?	37	18
CC[C@H](C)[C@@H](NC(=O)O[C@H]1C(=O)c2ccc(OC)cc2O[C@@H]1c1ccc2c(c1)OCO2)C(=O)OC	nt	nt	nt	1%	nt	nt	nt
COc1cc2nc(SCC(=O)NCCc3ccccc3)n(Cc3ccco3)c(=O)c2cc1OC	-2	-5%	?	-5%	2.5µM*	40	-3
Nc1cc(N)nc(SCC(=O)N2CCN(S(=O)(=O)c3ccccc3)CC2)n1	-3	-18%	?	2%	11µM*	0	4
COc1cc(C)c(C(=O)CSc2nnc(CNC(=O)c3ccco3)n2C)cc1C	-5	?	?	-1%	?	-9	nt
COc1cc(/C=N/Nc2nc3ccccc3o2)cc(OC)c1O	25	7%	nt	-23%	-79%	42	nt
O=C(CNC(c1ccccc1)c1ccccc1)NCc1ccccc1Cl	-8	?	?	10%	-35%	-18	nt
[O-]/C(=C(\C(=S)Nc1ccc(SC(F)F)cc1)[n+]1ccccc1)c1cc(Cl)ccc1Cl	20	-14%	-11%	-14%	nt	40	nt
CCc1ccccc1NC(=O)Cn1nnc(C(=O)NCc2cccc(OC)c2)c1N	12	-12%	?	-4%	-5%	-4	nt
COc1ccc(NS(=O)(=O)c2ccc3nc(COc4cccc5ccccc45)[nH]c3c2)cc1	13	?	?	-5%	22µM*	35	8
O=C(NC(NC(=S)Nc1c(Cl)cc(Cl)cc1Cl)C(Cl)(Cl)Cl)OCc1ccccc1 (stereo unspecified)	-1	?	-28%	-5%	-2%	-16	nt
CCOc1cc(/C=N/NC(=O)C(=O)N2CCCC2)ccc1O	-4	3%	28%	0%	5%	3	nt
O=C(O)c1ccc(Nc2ccnc3cc(Cl)ccc23)cc1O	nt	nt	nt	nt	-3%	nt	nt
COc1cc2c(cc1OC)C(COc1cccc(C(F)(F)F)c1)NCC2 (stereo unspecified)	16	?	-19%	-13%	9%	-7	nt
O=C(CCN1C(=O)C2CC=C(Cl)CC2C1=O)Nc1ccccc1O (stereo unspecified)	-1	-6%	1µM*	1%	?	-15	9
O=C(COc1ccccc1Cl)N1CCN(c2ccc([N+](=O)[O-])c(N3CCCCC3)c2)CC1	0	?	?	-1%	?	8	-17
